Source: PubChem BioAssay (National Center for Advancing Translational Sciences (NCATS))
In the library only some 3% were active in any assay of this set; here they are far more common.
ALOX15B inhib – blocks human 15-lipoxygenase 2 activity. Potency, µM (titrated, usually from 57.1 µM), usual class: inhibitors. AID 881. purified 15hLO-2, xylenol orange hydroperoxide absorbance. actives 0.56% (n = 110,000). O15296; also: nearly all actives have a fitted effect of over 60% in size
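Enzyme 50 nM, AA 45 uM, 25 mM Hepes pH 7.5 + 0.01% Triton X-100; cpd preinc 15 min RT, rxn 90 min RT; stop/detect with 200 uM XO + 300 uM Fe(II) in 50 mM H2SO4, 30 min; A573/A405.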
IMPase inh – IMPase inhibition in cells; CHO-M1 cells, IP1 accumulation, HTRF TR-FRET ratio; AID 901; inhibition (IP1 accumulation), % at 46.1 µM; P97697; 120,000 tested, under 10 active; active = well fitted curve in the direction sought with a large enough effect in the signal ratio, not every such curve was filed as active; inconclusive = small, poorly fitted or top-dose-only effect, or a change in a side signal; inactive = no such curve, though single readings can be large or run the other way; the % refers to the signal ratio;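 also: cells stimulated with carbachol in lithium chloride buffer; higher means more IMPase inhibition seen as more IP1 and lower FRET ratio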
Target sequence (P97697 whole entry, looked up): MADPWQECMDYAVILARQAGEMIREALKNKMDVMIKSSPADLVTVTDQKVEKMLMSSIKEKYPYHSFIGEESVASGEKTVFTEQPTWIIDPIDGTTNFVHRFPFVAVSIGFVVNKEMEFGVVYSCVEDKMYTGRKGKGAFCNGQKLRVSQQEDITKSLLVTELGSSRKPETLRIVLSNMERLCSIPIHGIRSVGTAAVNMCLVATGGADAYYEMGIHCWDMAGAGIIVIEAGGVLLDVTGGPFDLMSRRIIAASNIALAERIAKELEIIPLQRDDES
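Carbachol-driven Gq signalling in CHO-M1 cells (2000/well) generates IP1. Compounds that block IMPase raise IP1 and so reduce the FRET signal from Eu-anti-IP1 and d2-IP1 after a 10 min room-temperature lysis.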
PNC assembly inh – blocks assembly of the perinucleolar compartment. PC3M PTB-GFP, PNC prevalence imaging, 16 h; active compounds read low. activity change (PNC), negative = inhibition, % at 10 µM. actives 3.1% (n = 140,000). AID 2417;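 active = readout at or below -70, meaning at least 70% loss of cells showing the perinucleolar compartment, a nuclear body marking cancer cells; inconclusive = readout between -30 and a set limit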
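PC3M cells stably expressing PTB-GFP, 750–1000 cells/well, treated 16 h at 37 °C with compound (23 nl of library stock), in duplicate. After paraformaldehyde fixation and Hoechst stain, imaged at 20x; PNC prevalence scored by image analysis.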
ALOX12 inhib – 12-hLO (ALOX12) enzyme inhibition; purified 12-hLO, xylenol orange hydroperoxide absorbance; Potency, µM (highest dose often 57.1 µM), most hits filed as inhibitors; actives 0.12% (n = 150,000); also: nearly all actives have a fitted effect of over 55% in size
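Purified human 12hLO (150 nM), preincubated 15 min with compound, then 40 uM arachidonic acid for 30 min, room temperature, Hepes pH 7.0 with 0.01% Triton X-100. Hydroperoxide detected by ferrous iron/xylenol orange; 573/405 nm absorbance ratio gives reaction progress.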
Numbers stand for hits; – = inactive; ? = inconclusive; · = no result given; [ ] = another dose, or the depositor's remark. Unless noted, calls follow the shape of the dose curve; as a rule, active = well fitted curve in the direction sought with a large enough effect; inconclusive = small, poorly fitted or top-dose-only effect, or another doubt; inactive = no such curve, though single readings can be large; an effect the other way counts as inactive or inconclusive.

SMILES | ALOX15B inhib | IMPase inh | PNC assembly inh | ALOX12 inhib
O=C(CSc1nnc(CNC(=O)c2ccccc2F)o1)NCCc1ccccc1 | – | – | – | –
Cc1cc2ccccc2n1CCNC(=O)COc1ccccc1 | – | – | -103 | –
Cc1ccnc(NC(=S)NC(=O)c2ccco2)c1 | – | – | – | –
CN1CCN(C(=O)c2cnn3c(C(F)(F)F)cc(-c4ccc5c(c4)OCO5)nc23)CC1 | – | – | – | –
CC(=O)Nc1nonc1-c1nc2ccccc2n1CCC#N | – | – | – | –
COc1ccc(OC)c(NC(=O)C23CCC(C)(C(=O)C2)C3(C)C)c1 (configuration not stated) | –[11.4 µM] | ? | -85.5 | –
CCOC(=O)c1ccc(COC(=O)c2ccc3c(c2)-c2ccccc2C3=O)cc1 | – | – | – | –
CC1(C)Cc2ccccc2-c2c1c(=O)n(Cc1ccccc1)c1nnnn21 | · | – | -100 | –
Cc1cccc(N2C(S)=C(C#N)C(=O)NC2c2cccs2)c1 (configuration not stated) | · | – | -84 | –
CCOC(=O)C1CCCN(CCCc2ccccc2)C1 (configuration not stated) | – | – | – | –
S=C(c1cn(CCOc2ccccc2)c2ccccc12)N1CCCC1 | ? | – | – | –
CCCNC[C@H](O)COc1ccccc1C(=O)CCc1ccccc1 | – | – | · | –
O=C(NCc1ccccc1)NC1(C(=O)N2CCOCC2)CCCCC1 | – | – | – | –
CCc1cc(OCCOCCN(C)C)ccc1Cl | · | · | – | –
CC1(C)Cc2c(C#N)c(OCC(=O)c3ccc(Cl)cc3)nc(-c3ccoc3)c2CO1 | – | – | -94 | –
COC(=O)N1CCC2(CCCN(C(=O)Nc3cccc(C#N)c3)C2)CC1 | – | · | · | –
Cc1ccc(NC(=O)CSc2nnc(CNC(=O)c3c(F)cccc3Cl)o2)cc1 | – | – | -91.3 | –
CC1CCN(C(=O)CSc2nnc(Cc3cccn3C)n2CCc2ccccc2)CC1 | · | – | -95 | –
COC(=O)C(NC(=O)c1ccco1)(Nc1cc(C)ccn1)C(F)(F)F (configuration not stated) | · | – | -100.0 | –
CCOc1ccc(C(=O)Nc2ccc(-c3nc4ccccc4[nH]3)cc2)cc1[N+](=O)[O-] | · | · | -116.4 | –
O=C(CSc1nnc(-c2ccncc2)n1Cc1ccco1)N1c2ccccc2Sc2ccc(Cl)cc21 | · | – | -100.0 | –
Cc1ccc(S(=O)(=O)N(CC(=O)O)Cc2cccc(C)c2)cc1 | · | · | · | –
Cc1ccc(C2C(C#N)=C(N)SC(N)=C2C#N)c(C)c1 | 13µM | – | – | ?
Cc1cccc(C)c1NC(=O)CSc1nnc(-c2ccncc2)n1Cc1ccco1 | – | – | – | –
Cc1cc(C=O)c(C)n1-c1ccc(Oc2ccc([N+](=O)[O-])cn2)cc1 | · | · | -118 | –
SMILES | ALOX15B inhib | IMPase inh | PNC assembly inh | ALOX12 inhib
CCn1c(SCC(=O)N2CCN(c3ccccc3)CC2)nnc1-c1ccncc1 | · | – | -100.0 | –
COC(=O)c1cc(C#N)c(NCc2ccccc2)nc1C | – | – | – | –
COC(C(=O)NC1CC1)c1ccccc1 (configuration not stated) | · | · | -114 | –
CCCCCCCCCCCCOCC1CO1 (configuration not stated) | – | · | · | –
CS(=O)(=O)CCC(C(=O)OCc1ccc(Br)cc1)N1C(=O)c2ccccc2C1=O (configuration not stated) | · | – | – | –
Cn1nc(OCC(N)=O)ccc1=O | · | – | -100 | –
CC#N | – | · | · | –
CCN(CC)c1ccc(N=Cc2ccccc2[N+](=O)[O-])cc1 | · | · | -99 | –
O=C(Cc1coc2ccc3ccccc3c12)Nc1nccs1 | – | – | -107 | –
C/C(=N\NC(=O)CC1(C)OCCO1)c1cccs1 | · | · | -88 | –
O=C(CSc1nnc(-c2ccncc2)n1Cc1ccco1)Nc1nccs1 | · | ? | -100.0 | –
COC(=O)CSc1nnc(CNC(=O)c2ccccc2OC)n1C | – | ? | -87.5 | –
COc1ccccc1NC(=O)CN1CCN(CC(=O)Nc2ccc(OCc3ccccc3)cc2)CC1 | – | – | – | –
CN(C)CCCC1(c2ccc(F)cc2)OCc2cc(C#N)ccc21 (configuration not stated) | · | · | -115 | –
CCCNC(=O)C(Cc1ccccc1)NS(=O)(=O)c1ccc2c(c1)CCC(=O)N2 (configuration not stated) | – | – | – | –
CCOc1ccccc1C(=O)Nc1ccsc1C(=O)OC | · | · | -110.0 | –
O=C(Nc1ccn(Cc2ccc(Cl)cc2)n1)c1ccc2c(c1)OCO2 | – | – | -82.1 | –
COCCn1c(-c2ccccc2)nc2ccccc21 | · | · | -113 | –
COc1ccc(S(=O)(=O)N(CC(=O)N2CCN(c3ccccc3)CC2)c2ccccc2)cc1 | – | – | -112.1 | –
COc1ccc(OC)c(C2CC(=O)N3CN(c4ccc(C)c(Cl)c4)CSC3=C2C#N)c1 (configuration not stated) | ? | – | – | –
Cc1cc(C)n(/N=C/c2cccs2)c(=O)c1C#N | · | · | -98.0 | –
COc1ccccc1OCc1nc(-c2cccc(C)c2)no1 | · | – | · | ·
Cc1sc(NC(=O)CN(Cc2ccccc2)C(=O)C(C)C)c(C(N)=O)c1C | · | · | ? | –
O=c1c(-c2ccccc2)coc2cc(O)cc(O)c12 | – | · | · | 11µM
O=C1C2C3C=CC(C3)C2C(=O)N1c1ccc2ccccc2n1 (configuration not stated) | · | – | ? | –
SMILES | ALOX15B inhib | IMPase inh | PNC assembly inh | ALOX12 inhib
O=C(CC1(O)C(=O)N(CCc2ccccc2)c2ccc(Br)cc21)c1ccc(F)cc1 (configuration not stated) | · | – | · | ·
COCCn1c(SCC(=O)N2CCCc3ccccc32)nc2c(c1=O)SC(C)C2 (configuration not stated) | – | – | -108 | –
CCCS(=O)(=O)n1nc(-c2ccc(Br)cc2)cc1N | · | – | -119.3 | –
CC(=O)Nc1nonc1-c1nc2ccccc2n1CC1CC1 | – | – | -94.0 | –
Cc1cc(C)nc(SCc2nnc(SCC(=O)Nc3nccs3)n2C)n1 | · | – | -100 | –
COc1cc([C@H](O)CO)ccc1O | – | – | · | –
S=C(NC1CCCCC1)NN(c1ccccc1)c1ccccc1 | · | · | – | –
CN(c1ccc(C(=O)NCc2cccnc2)cc1)S(C)(=O)=O | · | – | -100.0 | –
O=C(O)[C@@H](c1ccccc1)[C@@H](C(=O)O)c1ccccc1 | –[11.4 µM] | · | · | –[11.4 µM]
